# Results reported in PubChem BioAssay (NCI).
# The panel holds about 79,000 compounds, 15% with a hit somewhere; the sample as a whole holds those more often. A number with no mark means an inactive call. The source made the active and inactive calls. Rule as the data show it: active = growth inhibition above about 70%; inactive = the rest.
# Key:
# [1] = NCI Yeast Anticancer Drug Screen. Data for the rad50 strain (AID 155);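 also: 0% = growth of vehicle-only cultures of the same strain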; conditions: S. cerevisiae rad50 strain growth inhibition; at 50.0 µM; hits give high values
# How it was run: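 Growth of the mutant yeast was measured after compound exposure and referenced to vehicle-treated cultures.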
# [2] = NCI Yeast Anticancer Drug Screen. Data for the mec2-1 strain (AID 157); conditions: S. cerevisiae mec2-1 strain, at 50.0 µM, hits give high values
# How it was run: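 Cells of the genetically defined mec2-1 yeast strain are incubated with test compound. Inhibition of growth is calculated against vehicle-treated controls.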
# [3] = NCI Yeast Anticancer Drug Screen. Data for the sgs1 mgt1 strain (AID 161);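 also: 0% = growth of cultures given vehicle only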; conditions: S. cerevisiae sgs1 mgt1 strain, at 50.0 µM, hits give high values
# How it was run: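 Genetically altered yeast, compound exposure, growth inhibition relative to vehicle.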
# [4] = NCI Yeast Anticancer Drug Screen. Data for the cln2 rad14 strain (AID 165);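 also: 0% = growth equal to vehicle treated cultures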; conditions: S. cerevisiae cln2 rad14 strain, at 50.0 µM, hits give high values
# How it was run: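 The screen exposed genetically defined yeast (cln2 rad14) to test compounds and scored growth inhibition relative to vehicle-treated controls.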
# [5] = NCI Yeast Anticancer Drug Screen. Data for the bub3 strain (AID 167); conditions: S. cerevisiae bub3 mutant strain, at 50.0 µM, hits give high values
# How it was run: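 Whole-cell yeast assay. The mutant strain was incubated with compounds, and growth inhibition was determined by comparison with vehicle-treated cells.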
# [6] = NCI Yeast Anticancer Drug Screen. Data for the mlh1 rad18 strain (AID 175); conditions: S. cerevisiae mlh1 rad18 strain growth inhibition; at 50.0 µM; hits give high values
# How it was run: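 Compound-treated yeast growth, normalised to vehicle controls. Strain bears defined DNA repair mutations.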
Structure (SMILES),growth inhibition [1] [%],growth inhibition [2] [%],growth inhibition [3] [%],growth inhibition [4] [%],growth inhibition [5] [%],growth inhibition [6]
CC(C)NC(=O)OCc1c(COC(=O)NC(C)C)c2n(c1-c1ccc(Cl)c(Cl)c1)CCS2(=O)=O,-0.5,2.2,4.5,-36.1,-1.95,8.15%
OCC1NC(COC2OC(CO)C(O)C(O)C2O)C(O)C(O)C1O (centres undefined),-17.5,-14.9,-19,17.1,-0.25,-6.25%
N#CC1(c2ccccc2)C(c2ccccc2)CC(O)(c2ccccc2)C(C(=O)c2ccccc2)C1c1ccccc1 (centres undefined),19.9,4.75,3.5,14.3,-1.1,-3.5%
NC1C(O)C(N)C(O)C(O)C1O (centres undefined),3.3,20.4,5.6,1.6,-13.4,3.25%
Brc1ccc2c[n+]3ccccc3cc2c1,11.9,7.35,12,-31.9,24.2,9.4%
COC(=O)Cc1ccccc1C(c1ccccc1)c1ccccc1,-1.85,-0.4,9.7,6.7,13.8,-0.65%
CCCCNC(=O)C(c1ccccc1)c1ccccc1,22.1,14.9,10.8,-12.3,14.3,4.2%
CCCCCCCCCCCCn1c2nc(=O)[nH]c(=O)c-2nc2ccccc21,-3.35,3.75,-8.15,4.25,-0.2,-26.1%
COC(=O)c1ccc(OC(=O)Nc2ccc(SC)cc2)cc1,3.2,40.5,25.4,-3.4,34.2,11.7%
O=C(c1ccc(CSc2ccc(Cl)cc2)o1)N1CCOCC1,23.9,12,45.5,24.2,32.6,26.6%
CCC(c1cccc(OC)c1)C(C(=O)O)c1ccc(OC)cc1 (centres undefined),5,17.5,12.6,7.15,7.35,27.2%
Cn1cnc(=S)c2ccccc21,-11,-12.8,-18.3,-6.05,0.8,-29.1%
O=c1oc2c3ccc4ccccc4c3n(CCN3CCCCC3)c2c2ccccc12,30.4,53.6,22.9,32.5,44.3,77.1% (active)
Cc1ccc2c(c1)nc(N)n[n+]2[O-],2.85,-14.7,-3.4,3.25,-8.95,-39.5%
CN(C)/C=C/C(=O)c1ccccc1,61.6,30.1,17.6,-16.4,6.05,8.95%
COC(=O)C1=C(C)N(NC(=O)Nc2ccccc2)C2(N)N(NC(=O)Nc3ccccc3)C(C)=C(C(=O)OC)C12C(=O)OC (centres undefined),-8.9,5.1,3.55,2.2,15.2,-2.8%
CCN(CC)C1=NS(=O)(=O)c2ccccc21,1.2,-3.65,9.45,-11.4,2.3,0.5%
COc1ccc(C2CC(C)(O)Oc3cc4c(cc32)OCO4)cc1 (centres undefined),47.5,26.3,13.7,43.6,44.9,27.1%
CCCN=C(C(C)=O)N(C)C,-1.7,1.3,-14.9,6.55,24.2,2.85%
